# An excerpt weighted towards active compounds, which were near 2.3% of everything screened.
# Kir21 inh: Kir2.1 (mouse) channel inhibition. B-score at 10 µM. hit rate 0.85% among 310,000. AID 1672. HEK293-Kir2.1, FluxOR thallium flux fluorescence; active compounds read low;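 active = fluorescence ratio B-score at or below minus 3 SD of library scores, with starting-brightness B-score within 2 SD, cut at about -4.2 in these data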;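 also: channel flux triggered by added potassium and thallium sulfate stimulus; B-score of peak minus minimum fluorescence over baseline after thallium stimulus; more negative B-score means stronger Kir2.1 block with less thallium influx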
# PfM18AAP inh-1: PfM18AAP enzyme inhibition; hit rate 1.2% among 290,000; AID 1822; recombinant PfM18AAP, H-Glu-NHMec fluorogenic cleavage; inhibition, % at 7.35 µM;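 active = inhibition above the campaign mean inhibition over all tested compounds plus 3 SD, cut at about 28% in these data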
# DNA FID counter: fluorescent intercalator displacement, NS3 helicase counter-screen; DNA fluorescent intercalator displacement, fluorescence; inhibition, % at 7.9 µM; hit rate 0.17% among 290,000; AID 1845; in the data active = inhibition above about 37%;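 also: higher means more ethidium bromide displaced from hairpin DNA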
# Rce1 inhib: yeast Ras-converting enzyme inhibition; Q03530; yeast membranes, quenched prenylated peptide cleavage fluorescence; calls only; hit rate 0.27% among 290,000; AID 2563;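 active = fall in fluorescence gain of 50% or more versus controls, with final raw signal at or below 3038400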
# hERG inh: hERG (human) inhibition as Kir2.1 counter-screen; shares compounds with Kir21 inh; hERG-expressing cells, thallium flux; inhibition, % at 10 µM; hit rate 20% among 320; AID 2236;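 also: host cells are CHO cells stably expressing hERG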
# KCNK9 spec: human KCNK9 off-target activity of Kir2.1 blockers; hit rate 5% among 320; inhibition, % at 10 µM; shares compounds with Kir21 inh; KCNK9-expressing cells, ion flux inhibition; AID 2329
# Kir21 ephys inh: blocks mouse Kir2.1 current in automated electrophysiology; shares compounds with Kir21 inh; Kir2.1 cells, automated patch-clamp current inhibition; inhibition, % at 25 µM; hit rate 71% among 320; AID 463252
# PfM18AAP inh-2: PfM18AAP inhibition, confirmation. shares compounds with PfM18AAP inh-1. hit rate 28% among 2,400. inhibition, % at 7.35 µM. recombinant PfM18AAP, H-Glu-NHMec fluorogenic cleavage;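 active = mean inhibition over replicate wells above the hit cutoff set for the earlier primary screen, cut at about 29% in these data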
# CTSL1 counter: Cathepsin L (human) inhibition, confirmation. inhibition, % at 5.96 µM. 2,400 tested, under 10 active. purified cathepsin L1, Z-Leu-Arg-MCA fluorescence. shares compounds with PfM18AAP inh-1;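 active = average inhibition across replicates above the hit cutoff set in the earlier primary screen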
# Hits are given with their value; - = inactive; . = no result given; + = active, no number. Unless noted, no rule for the calls is given here.
SMILES,Kir21 inh,PfM18AAP inh-1,DNA FID counter,Rce1 inhib,others
CSc1ccc(CN2CCN(Cc3ccccc3Cl)CC2)cc1,-4.92,-,-,-,
O=C1CN=C(c2ccccc2)c2cc(Br)ccc2N1,-,-,-,-,
COc1ccc(CCNCc2ccccc2)cc1,-,-,-,-,
O=C1NC(=O)C(=Cc2ccc(-c3ccc(Cl)cc3)o2)C(=O)N1,-,32.9,-,-,PfM18AAP inh-2=-;CTSL1 counter=-
O=c1oc2ccccc2c(O)c1C(c1ccc([N+](=O)[O-])cc1)c1c(O)c2ccccc2oc1=O,-,-,-,-,
COc1ccc(C(O)P(=O)(OC(C)C)OC(C)C)cc1 (configuration not stated),-,-,-,-,
COc1ccc(OC)c(N=Cc2c(O)[nH]c(=O)[nH]c2=O)c1,-,-,-,-,
CCCCCCCSc1cc(OC)c(CCN(C)C)cc1OC,-9.89,-,-,-,
CCCCCSc1cc(OC)c(CCN)cc1OC,-6.23,-,39.3,-,hERG inh=-;KCNK9 spec=-;Kir21 ephys inh=26.1%
O=C1NC(=O)C(=Cc2ccc(-c3ccc(F)cc3O)o2)C(=O)N1,-,50.7,-,-,PfM18AAP inh-2=58.3;CTSL1 counter=-
N#Cc1c(Cl)nc(Cl)c2c1CCN(Cc1ccccc1)C2,-,-,-,+,
CC1COC2N=C(N[N+](=O)[O-])NC2O1 (configuration not stated),-,-,-,-,
C=CC[N+]1(C)CC[C@]23c4c5ccc(O)c4O[C@H]2C(=O)CC[C@@]3(O)[C@H]1C5 (some centres not stated),-,.,.,+,
Cc1cc(C)n(CCOC(=O)C2C(C=C(Cl)Cl)C2(C)C)n1 (configuration not stated),-9.84,-,-,-,hERG inh=-;KCNK9 spec=-;Kir21 ephys inh=40.9%
C/C(CC(c1ccccc1)c1c(O)c2ccccc2oc1=O)=N\Nc1ccc([N+](=O)[O-])cc1[N+](=O)[O-] (configuration not stated),-,35.8,-,-,PfM18AAP inh-2=-;CTSL1 counter=-
CC1C(C)N1CC(O)Cn1ccnc1[N+](=O)[O-] (configuration not stated),-,-,-,-,
C=C1C(=O)[C@@]23C[C@H]4[C@@H]5[C@@]6(C)CCC[C@@]57[C@@H]2[C@@H](O)[C@@H]1C[C@H]3[C@H]7N4C6,-,.,.,-,
Cc1ccc(-c2nc(N(C)C3CCN(C)CC3)c3ccccc3n2)cc1,-,-,68.8,-,
CCOc1cc(C=C2C(=O)NC(=O)NC2=O)ccc1OS(=O)(=O)c1ccccc1,-5.54,-,-,-,
c1ccc(CN2CCN(Cc3ccc4ccccc4c3)CC2)cc1,-,-,-,-,
COc1ccc(C(=O)O/N=C(/C(N)=O)P(=O)(OC(C)C)OC(C)C)cc1,-4.63,-,-,-,
Cc1cc(OC(C)C(=O)NCc2ccncc2)c2c3c(c(=O)oc2c1)CCC3 (configuration not stated),-,-,-,-,
CCCCCCCCCOc1ccc2[nH]cc(CCN)c2c1,.,-,-,.,
O=C1NC(=O)C(=Cc2ccc(-c3ccc(S(=O)(=O)N4CCOCC4)cc3)o2)C(=O)N1,-,-,-,-,
Fc1ccc(CCNCc2ccccc2Cl)cc1,-,-,-,-,
SMILES,Kir21 inh,PfM18AAP inh-1,DNA FID counter,Rce1 inhib,others
COc1cccc(CCNCc2ccc(SC)cc2)c1,-7.53,-,-,-,
O=C1C2C3CCC(O3)C2C(=O)N1CCO (configuration not stated),-,-,-,-,
O=[N+]([O-])c1cnc[nH]1,-,.,.,-,
CSc1ccc(CN2CCN(C(=O)Cc3ccccc3)CC2)cc1,-,.,.,-,
CCOc1ccc(Cl)cc1CNCCc1ccc(F)cc1,-6.41,-,-,-,hERG inh=-;KCNK9 spec=-;Kir21 ephys inh=57.1%
COc1cccc(C(=O)C2CN(C)CC2c2ccc(Cl)cc2)c1 (configuration not stated),-7.11,-,-,-,hERG inh=46.0%;KCNK9 spec=-;Kir21 ephys inh=25.2%
COc1ccc(C(=O)C2CN(C)CC2c2ccc(Cl)cc2)cc1 (configuration not stated),-6.37,-,-,-,hERG inh=51.0%;KCNK9 spec=-;Kir21 ephys inh=-
c1ccc2c(c1)Sc1ccccc1N2CC1CN2CCC1CC2 (configuration not stated),-,-,-,-,
